# This excerpt belongs to a sample that is enriched for hits.
# Pf Dd2 growth – blocks in vitro growth of P. falciparum Dd2; hit rate 4.3% among 120,000; P. falciparum Dd2 growth, SYBR Green, 72 h; Potency, µM (top dose mostly 28.9 µM), inactives show at the highest dose activity, negative = inhibition, hits mostly inhibitors; active = well fitted inhibition curve with a large enough effect;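 also: plate controls were DMSO vehicle for no effect and reference drug for full effect; nearly all actives have a fitted effect of over 65% in size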
#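 Infected erythrocytes (Dd2, 0.3% parasitemia, 2.5% hematocrit final) are added to compound in RPMI-1640/Albumax II medium, grown 72 h at 37C in low oxygen, then lysed with saponin/Triton-X containing SYBR Green and read by fluorescence.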
# The depositor's hits bear a star; i = inactive; [ ] = dose if it differs, or a comment. Potency is read from the fitted curve at half-maximal effect.
SMILES,Pf Dd2 growth
O=C1CC(NCc2cc(F)ccc2-n2cccn2)CN1Cc1cccc(F)c1 (stereo not drawn),-27.1%
Cc1oc2ccn(Cc3cccc(F)c3)c(=O)c2c1C(=O)N(C)Cc1ccccc1,i
Cc1ccccc1-c1nc2cnccn2c1NCCC(=O)N1CCCCC1,i
CCOC(=O)c1ccc(NC(=O)CSc2nnc3c4ccccc4n(CC)c3n2)cc1,7.4%
CN(C)c1ccc(C(=O)N2CCC3(CC2)N=C(c2cccc(Br)c2)NO3)cc1,37.4%
O=C(O)c1cccc(C2CCCN(C(=O)CCCn3ccnc3)C2)c1 (stereo not drawn),-22.2%
CCc1nc2c(c(-c3ccc(O)cc3)n1)CCN(Cc1ccncc1)CC2,i
CCOc1ccc(Cn2nnc(C(=O)Nc3ccc(Cl)cc3)c2N)cc1,i
O=c1c2nc(-c3ccncc3)ccc2ncn1-c1ccccc1,-16.9%[44.1 µM]
CC(C)(C)CC(=O)NC1CCN(c2cnn(Cc3ccccc3)c(=O)c2)CC1,i
COc1ccc(NC(=O)CSc2nc3ccccc3n2CC(=O)Nc2cccc(C)c2C)cc1,2.1%
Cc1cn2nc(C(=O)N3CCC(NC(=O)c4ccccc4Cl)CC3)cc2c(=O)[nH]1,31.4%
CNC(=O)[C@@H]1C[C@H](n2cc(CNC(=O)Nc3cccc(Cl)c3)nn2)CN1,0.1%
COc1cccc(N2CCN(C(=O)c3cnn(-c4ccc(C)cc4C)c3C3CCN(C(=O)OC(C)(C)C)CC3)CC2)c1,6.31µM*
Cc1ccc(C(=O)NC2CCN(c3cc(-c4cccs4)[nH]n3)CC2)cc1F,11.2µM*
O=C(c1cncc(N2CCCC(CCc3cccc(F)c3)C2)n1)N1CCCCC1 (stereo not drawn),11.2µM*
COc1ccccc1NC(=O)N1CCCC(Cn2c(C3CC3)nc3cccnc32)C1 (stereo not drawn),-13.5%
COc1ccc(C(=O)N2CCOCC3(CN(Cc4ccccc4)C3)C2)cc1,-11.5%[44.1 µM]
CN1C(=O)c2cccn2CC1CNC(=O)c1[nH]nc2c1COc1ccccc1-2 (stereo not drawn),8.91µM*
CC(C)CNC(=O)N1CCC2(CC1)CC(N(C)Cc1ccccc1)CCO2 (stereo not drawn),16.4%
O=C(N1CCOCC1)N1CCn2c(nnc2-c2cncc(Br)c2)C1,-8.3%
CC(Cc1ccncc1)Nc1nccc(-c2cnn(-c3ccccc3F)c2)n1 (stereo not drawn),5.01µM*
Cc1ccc(C2=NC3(CCN(C(=O)Cc4ccccc4Cl)CC3)ON2)cc1,11.2µM*
c1ccc([C@@H]2CNC[C@H]2COc2ccncc2)nc1,39.5%
Cn1cnc(CN2CCNc3cc(Nc4ccccc4)ncc3C2)c1,i
SMILES,Pf Dd2 growth
COc1ccccc1C(=O)NC1CC(=O)N(Cc2cccc(F)c2)C1 (stereo not drawn),-2.7%
Cc1c(CN(C)Cc2cccc3ncccc23)c(=O)n(-c2ccccc2)n1C,-3.9%
COc1cccc(-c2cc(C(=O)Nc3ccc(Br)c(C)c3)[nH]n2)c1,-25.9%
CNC(=O)C1(N2CCC[C@H]2C(=O)N2CCOCC2)CCCCC1,12.0%[44.1 µM]
COC(=O)c1scc(-c2ccc(C)cc2)c1S(=O)(=O)Nc1cccc(Cl)c1C,i
Cc1cccc(NC(=O)N2CC(=O)Nc3sc4c(c3C2c2ccccc2)CCCC4)c1C (stereo not drawn),11.2µM*
CC1=C[C@@H](CNC(=O)CC2(CC(=O)O)CCCC2)[C@H](C(C)C)C[C@H]1Cc1nc2ccccc2n1C,i
COc1cccc(CNC(=O)[C@@H]2C[C@@H](O)CN2C2CCN(C(=O)Cc3ccc(Cl)cc3)CC2)c1,12.6µM*
O=C(O)CCCC(=O)N[C@H]1CO[C@H]2[C@@H]1OC[C@@H]2Nc1nccc(-c2ccc3c(c2)OCO3)n1,-24.6%
COCC1CN(C(C)=O)CC12CCN(Cc1ccc(Cl)cc1)CC2 (stereo not drawn),9.9%
CC1(C(=O)NCc2ccncc2)CCc2cnc(NCc3ccccc3)nc21 (stereo not drawn),i
COCC1CN(C(=O)Cc2c[nH]c3ccccc23)CC12CCOCC2 (stereo not drawn),6.8%
Cc1ccc(NC(=O)c2cc(-c3ccc(Br)s3)nc3ccccc23)cc1F,-22.5%
COc1cccc(N2CC(C(=O)NCc3ccc4c(c3)OCO4)NC2=O)c1 (stereo not drawn),16.0%
Cc1ccc2c(c1)N1C(=O)OC[C@@H]1CCNC2,23.0%[44.1 µM]
O=C(NC1CCOCC1)c1ccc2c(c1)OCCN(c1ccccc1)C2,i
Cc1ccsc1C(=O)N1CCC2(CC1)NC(=O)N(c1ccccc1)N2,43.3%
COc1ccc(Cl)cc1NC(=O)c1nnn(Cc2cccc(C(F)(F)F)c2)c1N,-0.6%
O=C(NC1CCCCC1)[C@H]1CN2CC[C@H]1C[C@@H]2Cn1cc(CCO)nn1,i
CCOc1ccc(NC(=O)Cn2c(C)cc3nc4n(c(=O)c32)CCCC4)cc1,i
CCCCNc1cc(N2CCN(C3CCCCC3)CC2)c2noc3c2c1C(=O)c1ccccc1-3,2.51µM*
O=C(CCCc1c[nH]c2ccccc12)N1CCc2nc3cc(-c4ccccc4)[nH]n3c(=O)c2C1,17.1%[5.79 µM]
OC1(CN2CCN(Cc3cccc(Cl)c3)CC2)CCCNC1 (stereo not drawn),-24.7%
Cc1cn2nc(C(=O)N3CCC(NC(=O)Cc4ccccc4C)CC3)cc2c(=O)[nH]1,i
O=C(c1ccc2c(c1)OCO2)N1CCC2(CC1)N=C(c1ccc(Cl)cc1)NO2,7.94µM*
SMILES,Pf Dd2 growth
CC1=C(C(=O)OC(C)C)C(c2ccccc2)N2C(CC(=O)NCC3CCCO3)=CSC2=N1 (stereo not drawn),i
CC1=C(C(=O)OCc2ccccc2)C(c2cccc(Cl)c2Cl)CC(=O)N1 (stereo not drawn),16.7%
CC[C@H]1CN(C(=O)C2CC2)CC[C@H]1CC(=O)NC1CC1,47.2%[44.1 µM]
O=C(C[C@@H]1CCNC[C@@H]1Cc1cc(-c2ccccc2)on1)NC1CCCCC1,i
CC1=C[C@@H](CNC(=O)CN(C)C)[C@H](C(C)C)C[C@H]1Cc1nc2ccccc2[nH]1,i
Cc1ccc(-c2noc(-c3nc(-c4ccccn4)no3)n2)cc1,-21.8%
O=C(NC1CCN(c2cc(-c3cccs3)[nH]n2)C1)c1cccc2[nH]ccc12 (stereo not drawn),i
CCc1ccc(CNC(=O)c2nnn3cc(C)[nH]c(=O)c23)cc1,7.94µM*
O=C(CCc1cc2n(n1)CCCNC2)N1CCCC1c1nc2ccccc2[nH]1 (stereo not drawn),-18.4%
O=C(O)Cn1ccc2cc(OCCc3cccc(-c4cncnc4)c3)cnc21,-11.9%[44.1 µM]
O=C1COCCN1c1cc(-c2cnc3[nH]ccc3c2)cn2cncc12,4.0%[44.1 µM]
Cc1ccc(S(=O)(=O)Cc2ccc(C(=O)N3CCN(c4cccc(C)c4C)CC3)o2)cc1,-10.0%
COc1ccc(OC)c(NC(=O)CN2C(=O)c3ccccc3Sc3ccc(C(=O)N4CCCC4)cc32)c1,10µM*
Cn1cc(-c2cnc3[nH]cc(CC(=O)NC4CCC4)c3c2)cn1,i
Cn1ccnc1CN1C(=O)CO[C@H]2CN(C(=O)NCc3ccccc3)C[C@H]21,45.9%[44.1 µM]
CC(C)N1C[C@H](O)C[C@H]1c1nnc2n1CCN(C(=O)c1ccc3ncccc3c1)CC2,12.3%
